Measured values: PubChem BioAssay (NCATS)
Inconclusive results are not listed. Values without a mark were called inactive. Calls of active or inactive are those of the source. The call rests on the fitted dose curve; in most records, active means well fitted curve in the direction sought with a large enough effect in the signal ratio, with a control signal flat (not every such curve was filed as active); inconclusive means small, poorly fitted or top-dose-only effect, or effect the other way, or a change in a side signal; inactive means no such curve, though single readings can be large or run the other way; the % refers to the signal ratio.

Biological target: Peroxisome proliferator-activated receptor gamma (Homo sapiens) (UniProt P37231)
Sequence (P37231 whole entry, looked up): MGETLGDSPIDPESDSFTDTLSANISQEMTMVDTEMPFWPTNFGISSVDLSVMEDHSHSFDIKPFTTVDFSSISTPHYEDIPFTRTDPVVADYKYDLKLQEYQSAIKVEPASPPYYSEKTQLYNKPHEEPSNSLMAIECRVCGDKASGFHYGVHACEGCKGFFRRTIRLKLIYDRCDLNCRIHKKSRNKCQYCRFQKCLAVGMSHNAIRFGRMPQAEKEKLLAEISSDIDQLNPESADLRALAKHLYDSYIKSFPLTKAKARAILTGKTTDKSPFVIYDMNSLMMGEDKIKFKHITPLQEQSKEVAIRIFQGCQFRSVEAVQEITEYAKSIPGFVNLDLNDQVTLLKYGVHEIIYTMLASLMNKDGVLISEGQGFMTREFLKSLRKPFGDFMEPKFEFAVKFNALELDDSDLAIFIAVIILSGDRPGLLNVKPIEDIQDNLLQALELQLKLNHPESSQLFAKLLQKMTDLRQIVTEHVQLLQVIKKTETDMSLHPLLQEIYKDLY
Assay: qHTS assay for small molecule agonists of peroxisome proliferator-activated receptor gamma signaling (AID 588536)
Conditions: HEK293 PPARg-UAS-bla, beta-lactamase ratio, 16 h, percent of rosiglitazone response, DMSO as zero; series mostly up to 76.7 µM; activation: at the top concentration
Source text: NIH Chemical Genomics Center [NCGC] U.S. Environmental Protection Agency [EPA] National Institutes of Environmental Health Sciences [NIEHS] National Toxicology Program [NTP] NCGC Assay Overview The Peroxisome proliferator-activated receptors (PPARs) are lipid-activated transcription factors of the nuclear receptor superfamily with three distinct subtypes namely PPAR alpha, PPAR delta (also called PPAR beta) and PPAR gamma. All these subtypes heterodimerizes with Retinoid X receptor (RXR) and these heterodimers regulate transcription of various genes. PPAR-gamma (glitazone receptor) agonists have been used in the treatment of type 2 diabetes and dyslipidaemia. It is involved in the regulation of glucose and lipid metabolism. PPAR-gamma activates certain genes like Paraoxonase 1 which is responsible for hydrolyzing organophosphates. PPAR-gamma agonists may also be therapeutically important in the treatment of coronary artery disease, obesity and cancer and atherosclerosis.
NCGC Assay Protocol Summary Using a beta-lactamase reporter-gene under control of Peroxisome Proliferator-Activated-gamma (PPAR-gamma) response element, a cell-based assay [GeneBLAzer PPAR-gamma-UAS-bla assay developed by Invitrogen] was used to measure PPAR-gamma ligands signaling. GeneBLAzer PPAR-gamma-UAS-bla-HEK293 cells were used with assay medium containing 1% charcoal/dextran treated FBS. The assay was performed in clear bottom black Greiner 1536-well plates. Rosiglitazone was used in the screen as the positive control. Library compounds were measured for their ability to stimulate the reporter gene activity. Compounds were screened in a titration series in 1536-well format. The fluorescence intensity (405 nm excitation, 460/530 nm emission) was measured using an EnVision plate reader. Data was normalized relative to Rosiglitazone control (2 uM, 100%), and DMSO only wells (basal, 0%). Concentration-response titration points for each compound were fitted to the Hill equation yielding concentrations of half-maximal stimulation (EC50) and maximal response (efficacy) values. qHTS protocol for PPAR-gamma beta-lactamase assay in agonist mode [Step] [Parameter] [Value] [Description] 1. Reagent; 6 uL; 3000 cells/well 2. Incubation; 37 C for 6 - 6.5 hrs 3. Compounds; 23 nL; 0.59 nM to 92 uM 4. Controls (Rosiglitazone); 23 nL, - One column with dose response, start 19 uM, 1:3 dilutions in duplicates - Final concentrations of 2 uM and 0.5 uM in two columns 5. Incubation; 37 C for 16 hrs 6. Detection reagent; 1 uL of CCF4-dye 7. Incubation; RT for 2 hrs 8. Detection; Fluorescence; Envision plate reader

Row | SMILES | activation | outcome
1 | CC(=O)c1ccc(Cl)c(Cl)c1Cl | -0.0197% | 
2 | N[C@@H](Cc1ccccc1)C(=O)O | 8.84% | 
3 | C=CC1CO1 (stereo not given) | -0.355% | 
4 | CCOc1ccc2nc(N)sc2c1 | 4.42% | 
5 | C=CC(C)(O)CCCC(C)CCCC(C)CCCC(C)C (stereo not given) | 4.71% | 
6 | Nc1cnn([C@@H]2O[C@H](CO)[C@@H](O)[C@H]2O)c(=O)n1 | -1.44% | 
7 | Nc1ccc(N=Nc2ccccc2)c(N)c1 | 0.206% | 
8 | Cc1cc2nc(N)sc2cc1C | 8.96% | 
9 | O=[N+]([O-])c1cccc(I)c1 | -2.88% | 
10 | COc1ccc([N+](=O)[O-])cc1N |  | inactive
11 | COc1ccc(C(=O)Nc2ccccc2)cc1[N+](=O)[O-] | 2.44% | 
12 | C=CC(=O)CC | 4.6% | 
13 | c1ccc(COCc2ccccc2)cc1 | 0.108% | 
14 | Cc1cccnc1 | 0.142% | 
15 | Cc1ccc2ccc3cccc4ccc1c2c34 | -2.35% | 
16 | c1ccc(SCCSc2ccccc2)cc1 | 0.668% | 
17 | CC/C=C/C/C=C/C/C=C/CCCCCCCC(=O)OCC | -10.9% | 
18 | CC(C)COC(=O)COc1cc(Cl)c(Cl)cc1Cl | 7.91% | 
19 | COc1ccc(C)cc1N | -1.19% | 
20 | CCCC(=O)OC(=O)CCC |  | inactive

Row | SMILES | activation | outcome
21 | C=C(C#N)C(=O)OCC | 3.08% | 
22 | Oc1c(Cl)cc(Cl)c(Cl)c1Cl | 1.46% | 
23 | c1c[nH]cn1 | 0.141% | 
24 | O=C(O)/C=C/c1ccc(/C=C/C(=O)O)cc1 | -1.65% | 
25 | Cc1ccc(C(=O)O)cc1[N+](=O)[O-] | 3.11% | 
26 | C=Cc1cccc(C)c1 | 2.01% | 
27 | Nc1ccc2c(c1)C(=O)c1ccccc1C2=O | 10.9% | 
28 | CC(CCC(=O)O)(c1ccc(O)cc1)c1ccc(O)cc1 |  | inactive
29 | O=C(Cl)c1ccc([N+](=O)[O-])cc1 | 1.94% | 
30 | Cc1c(N)cccc1Cl | -1.23% | 
31 | c1ccc2ncccc2c1 | -1.11% | 
32 | N=C1C=CC(=C(c2ccc(N)cc2)c2ccc(N)cc2)C=C1 | -2.14% | 
33 | OC1CCCCC1 | 5.19% | 
34 | S=C(NC1CCCCC1)NC1CCCCC1 | -6.09% | 
35 | Oc1cc2c(cc1O)[C@H]1c3ccc(O)c(O)c3OC[C@@]1(O)C2 | -4.41% | 
36 | NC(=O)Nc1nc2ccccc2[nH]1 | -4.69% | 
37 | CCNC(=S)NCC | -1.37% | 
38 | O=c1[nH]ncc2ccccc12 | 3.55% | 
39 | OCC(CO)(CBr)CBr |  | inactive
40 | O=C1OC(=O)c2ccccc21 | -3.7% | 
